From PubChem BioAssay AID686971 (National Center for Advancing Translational Sciences (NCATS), 2013)
Out of some 360,000 compounds screened, about 7,500 (2.1%) were called active. Inconclusive results (about 8%) are left out. The entries come from a sample that favours actives as a whole. Unmarked numbers belong to inactive results. Calls follow the shape of the dose curve; as a rule, active = well fitted cell-killing curve with a large enough effect; inconclusive = small, poorly fitted or top-dose-only effect, or effect the other way, or another doubt; inactive = no such curve, though single readings can be large or run the other way.

Experiment: qHTS for induction of synthetic lethality in tumor cells producing 2HG: qHTS for the HT-1080-IDH1KD cell line;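 as to activity, negative = toxicity: 0% = DMSO wells and -100% = cell-free medium wells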
Details: HT-1080 IDH1 knockdown viability, ATP luminescence, 48 h; series mostly up to 46.1 µM; activity, negative = toxicity: at the top concentration
Method in brief: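 HT-1080-IDH1KD cells (IDH1 knocked down), 750/well in RPMI with 5% FBS, treated with compound 48 h at 37 degrees C. Viability by CellTiter-Glo luminescence, normalised to DMSO and no-cell wells; concentration-response curves classed.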
Potency is read from the fitted curve at half-maximal effect.

| Structure (SMILES) | activity, negative = toxicity [%] | Potency |
| --- | --- | --- |
| CCC(=O)NCc1cc(-c2nn(C)c(=O)c3ccccc23)ccc1OC | -4.19 |  |
| C=C1c2c(Cl)ccc(O)c2C(O)=C2C(=O)[C@]3(O)C(O)=C(C(N)=O)C(=O)[C@@H](N(C)C)[C@@H]3[C@@H](O)C12 (some centres undefined) |  | 18.4 µM (active) |
| CCNC(=S)Nc1ccc(OC(F)(F)F)cc1 | -2.34 |  |
| Cc1ccc(OCC(=O)NCCCNC(=O)c2cccnc2)cc1C |  | 18.4 µM (active) |
| O=C(Nc1ccc(Cl)cc1)c1csc([C@H]2C[C@H](O)[C@@H](CO)O2)n1 | -8.66 |  |
| Cc1cc(-c2ccc(C)c(S(=O)(=O)NCCCN(Cc3ccccc3)C(C)C)c2)on1 | -2.16 |  |
| COc1ccc(-c2nn(-c3ccccc3)cc2/C=C\C(=O)N2CCOCC2)cc1[N+](=O)[O-] | 2.09 |  |
| CC(C)C[C@H](NC(=O)N1CC(=O)Nc2ccccc21)C(=O)N[C@H](Cc1ccccc1)C(=O)O | 2.48 |  |
| CC(C)(C)c1ccc(S(=O)(=O)NC(=O)C2(C)CCN2C(=O)CC2CC2)cc1 (centres undefined) | 15.3 |  |
| O=[N+]([O-])c1ccc(CN2CC(N3CCC(c4ccccc4)CC3)CS2(=O)=O)cc1 (centres undefined) | -9.12 |  |
| COc1ccc(COC(=O)NC(C(=O)O)c2ccccc2)cc1 (centres undefined) | -4.08 |  |
| N#Cc1c(NC(=O)C2CCCO2)sc2c1CCCCC2 (centres undefined) | -1.25 |  |
| CN(C)C(CNC(=O)c1cc2ccccc2o1)c1ccccc1 (centres undefined) | 3.28 |  |
| CN1CCN(C(=O)c2ccc(NC(=O)c3ccc(Br)o3)cc2)CC1 | 1.04 |  |
| COc1ccc(Cl)cc1NC(=O)CN(C)C(=O)c1cn(-c2ccccc2)nc1-c1cccs1 | -3.23 |  |
| Nc1nc2cc(Cl)ccc2n1N | 8.14 |  |
| CN(C)CCNC(=O)c1ccc(Cl)c2cc3ccccc3nc12 |  | 10.3 µM (active) |
| Cc1ccc(S(=O)(=O)N[C@H](CO)C(C)C)cc1 | 26.3 |  |
| COc1ccc(-c2nn(-c3ccccc3)cc2C(=O)Nc2nccs2)cc1OC | -22.5 |  |
| COc1ccc(C(=NN)c2ccc(OC)cc2)cc1 | 18.4 |  |
| CCCCCCCCN1C(=O)[C@H](CC(=O)NCC23CC4CC(CC(C4)C2)C3)C[C@@]2(C(=O)OC)CCCCC=C12 | 4.09 |  |
| CCCOc1ccccc1C1CC(=O)Nc2cc3c(cc21)OCO3 (centres undefined) |  | 1.84 µM (active) |
| Cn1c(NC(=O)c2ccccc2)nc2ccccc21 | -20 |  |
| COc1cccc(NC(=O)C2(C)CCN2C(=O)CCC2CCCC2)c1 (centres undefined) | -5.46 |  |
| COC(=O)C[C@@H]1C=C[C@@H](NC(=O)c2cccnc2)[C@@H](CO)O1 | 8.29 |  |

| Structure (SMILES) | activity, negative = toxicity [%] | Potency |
| --- | --- | --- |
| COc1ccc(C(C)C)cc1-c1ccc2nncn2c1 | 3.86 |  |
| Nc1cccc(-c2cncc(N3CCN(Cc4ccccn4)CC3)n2)c1 | 7.1 |  |
| COc1ccccc1CNC(=O)c1cc(-c2cc(F)ccc2OC)n[nH]1 | -19.4 |  |
| O=C(NCC(O)c1nc2ccccc2[nH]1)c1ccc(Br)cc1 (centres undefined) | -0.05 |  |
| Cc1ccc(CN2CCC(n3nccc3NC(=O)CCCc3ccccc3)CC2)o1 | -3.69 |  |
| CCCCN(C(C)=O)c1ccc2c(c1)C1CC2CCN1Cc1ccccc1 (centres undefined) | 6.78 |  |
| O=C(Nc1ccc2c(c1)OCCO2)C1c2ccccc2OCC(=O)N1Cc1ccccn1 (centres undefined) | 9.77 |  |
| COc1cc(/C=N\NC(=O)C2C(=O)NCC2c2ccccc2)cc(OC)c1O (centres undefined) | 2.02 |  |
| C[C@H]1Cn2cnc(C(=O)N[C@H](C)c3ccccc3)c2C(=O)N1 | 1.93 |  |
| CC1(C(=O)NS(=O)(=O)c2ccccc2)CCN1C(=O)C/C=C/c1ccccc1 (centres undefined) | 24 |  |
| CCc1ccc(CNC(=O)C2CCN(c3nnc(C)c4c(C)n(-c5ccc(C)cc5)nc34)CC2)cc1 |  | 14.6 µM (active) |
| COc1ccc(C2=NOC(C(=O)NCc3ccco3)C2)cc1OC (centres undefined) |  | 4.47 µM (active) |
| CCC(O)C1CCN(Cc2cn(-c3ccc(OC)cc3)nc2-c2cccc(F)c2)CC1 (centres undefined) |  | 14.6 µM (active) |
| COCc1[nH]nc2c1C(C1C=CCCC1)C(C#N)=C(N)O2 (centres undefined) |  | 11.2 µM (active) |
| CC(C)(O)C(=O)NN(C(=O)c1ccccc1)c1cccc(Br)c1 | 11.4 |  |
| CCOC(=O)C1(CCOc2ccccc2)CCN(Cc2cc(OC)c(O)cc2Cl)CC1 | -15.4 |  |
| Cc1cc(OCC(=O)Nc2nccs2)c2c(C)c(C)c(=O)oc2c1 | 1.11 |  |
| Cc1c(CCO)c(=O)n(-c2ccccc2)n1S(=O)(=O)c1ccc(F)cc1 | -14.4 |  |
| CCN(CC)C(=O)C1=C(C)N(Cc2ccccc2)C(=O)C(CC(=O)NC(c2ccccc2)c2ccccc2)C1 (centres undefined) | -2.22 |  |
| CS(=O)(=O)Nc1ccc(C(=O)N2CCCC2)cc1 | 8.84 |  |
| O=C(NCCOc1ccccc1Cl)C(=O)Nc1ccccc1 | -23.8 |  |
| C[C@@H]1CN([C@H](C)CO)C(=O)CCCn2cc(nn2)CO[C@H]1CN(C)S(=O)(=O)c1ccc(Oc2ccccc2)nc1 | -8.17 |  |
| C/C(=N\NC(=S)NC(C)C)c1ccc(C(C)(C)C)cc1 |  | 16.4 µM (active) |
| CC(=O)Nc1ccc(CNc2nc(NCCN(C)C)nc3cc(-c4ccccc4)sc23)cc1 |  | 20.6 µM (active) |
